Measured values from PubChem BioAssay (NCATS).
Results filed as inconclusive are left out. Where a call stands in place of a potency, no number is given. The source made the active and inactive calls. Calls come from the whole dose curve; as a rule, active = well fitted curve in the direction sought with a large enough effect; inconclusive = small, poorly fitted or top-dose-only effect, or another doubt; inactive = no such curve, though single readings can be large; an effect the other way counts as inactive or inconclusive.

Assays:
[1] = biological target: Aldehyde dehydrogenase, mitochondrial (Homo sapiens) (UniProt P05091); assay: qHTS for Inhibitors of the Aldehyde Dehydrogenase Family (ALDH2) Primary screen (AID 2061308); conditions: ALDH2 enzyme inhibition qHTS, 1536-well; series mostly up to 56 µM; note: nearly all actives have a fitted effect of over 55% in size
[2] = biological target: Retinaldehyde dehydrogenase 3 (Homo sapiens) (UniProt P47895); assay: qHTS for Inhibitors of the Aldehyde Dehydrogenase Family (ALDH1A3) Primary screen (AID 2061315); conditions: ALDH inhibition qHTS; series mostly up to 56 µM

Structure (SMILES) | Potency [1] | Potency [2]
Cc1cc2c(s1)c1cnn(Cc3ccc(C)c(F)c3)c(=O)c1n2C | inactive | inactive
O=C(Nc1ccc(-n2ccnc2)c(F)c1)Nc1nnc(-c2ccncc2)s1 | inactive | inactive
CCCn1c(C)nc2c(NCCCCN(CC)CC)nc(C)nc21 | inactive | inactive
CC(=O)c1ccc(-c2csc3ncnc(Sc4nnnn4C)c23)cc1 | inactive | inactive
O=C1c2ccccc2C(=O)N1c1ccccn1 | inactive | inactive
